# Measurements as given in the supplement of paper PMC6555819.
# How the values were obtained:
# Experiment in all cases: PBM binding z-score (relative to random genomic background probes); higher = stronger binding; sequences stand for … in GC…GCGATTGACAGCGTAGAATGAAGG
# [1] = tested on: FXR:RXRa (NR concentration 270 nM, RXRa partner concentration 90 nM)
# In short: (§1)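 Antibodies against each partner of ligand-free nuclear receptor dimers (one per run) detected binding on custom Agilent 4×180K protein-binding microarrays after 1 h incubation. The double-stranded probes had 34-nt variable regions carrying direct-repeat seeds, single-nucleotide variants, half-site ablations and random human genomic background sequences. Binding z-scores, from regression-normalized fluorescence, use the random background probes as reference.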
# [2] = tested on: LXRa:RXRa (NR concentration 270 nM, RXRa partner concentration 90 nM)
# In short: as §1
# [3] = tested on: LXRa homodimer (NR concentration 270 nM)
# In short: as §1
# [4] = tested on: LXRb:RXRa (NR concentration 270 nM, RXRa partner concentration 90 nM)
# In short: as §1
# [5] = tested on: LXRb homodimer (NR concentration 270 nM)
# In short: as §1
# [6] = tested on: PPARa:RXRa (NR concentration 270 nM, RXRa partner concentration 90 nM)
# In short: as §1
# [7] = tested on: PPARg:RXRa (NR concentration 180 nM, RXRa partner concentration 90 nM)
# In short: as §1
# [8] = tested on: PPARg:RXRa 270nM:90nM, anti-RXR (NR concentration 270 nM, RXRa partner concentration 90 nM)
# In short: as §1
# [9] = tested on: PPARg:RXRa 30nM:10nM, anti-RXR (NR concentration 30 nM, RXRa partner concentration 10 nM)
# In short: as §1
# [10] = tested on: PPARg:RXRa 90nM:30nM, anti-RXR (NR concentration 90 nM, RXRa partner concentration 30 nM)
# In short: as §1
# [11] = tested on: PPARg:RXRa DBDmut IVT, anti-RXR (DBD mutation: RXRa K156A/R161A, NR concentration 270 nM, RXRa partner concentration 90 nM)
# In short: as §1
# [12] = tested on: PPARg:RXRa IVT, anti-PPARg (NR concentration 270 nM, RXRa partner concentration 90 nM)
# In short: as §1
# [13] = tested on: PPARg DBDmut:RXRa IVT, anti-PPARg (DBD mutation: PPARg1 K132A/R137A, NR concentration 270 nM, RXRa partner concentration 90 nM)
# In short: as §1
# [14] = tested on: PPARg DBDmut IVT, anti-PPARg (DBD mutation: PPARg1 K132A/R137A, NR concentration 270 nM)
# In short: as §1
# [15] = tested on: PPARg homodimer (NR concentration 180 nM)
# In short: as §1
# [16] = tested on: PXR:RXRa (NR concentration 270 nM, RXRa partner concentration 90 nM)
# In short: as §1
# [17] = tested on: PXR homodimer (NR concentration 270 nM)
# In short: as §1
# [18] = tested on: RARa:RXR (NR concentration 270 nM, RXRa partner concentration 90 nM)
# In short: as §1
# [19] = tested on: RARa homodimer (NR concentration 270 nM)
# In short: as §1
# [20] = tested on: RARb:RXRa (NR concentration 270 nM, RXRa partner concentration 90 nM)
# In short: as §1
Sequence,PBM binding z-score [1],PBM binding z-score [2],PBM binding z-score [3],PBM binding z-score [4],PBM binding z-score [5],PBM binding z-score [6],PBM binding z-score [7],PBM binding z-score [8],PBM binding z-score [9],PBM binding z-score [10],PBM binding z-score [11],PBM binding z-score [12],PBM binding z-score [13],PBM binding z-score [14],PBM binding z-score [15],PBM binding z-score [16],PBM binding z-score [17],PBM binding z-score [18],PBM binding z-score [19],PBM binding z-score [20]
CAAACTAGGTCAAGAGGTCAAAGTCCGCTTCCCG,7.09,6.37,6.55,5.7,1.96,6.67,9.95,8.33,6.28,8.63,8.49,8.35,2.14,1.19,6.92,6.2,2.86,7.83,3.01,5.53
TCTCGGAGGGCACGAAGGTCAGAGCTTTCCAGAG,1.96,2.22,0.0808,1.7,-1.18,2.96,1.3,2.4,1.73,1.99,1.9,2.51,-0.633,-1.03,1.08,3.25,2.26,2.88,-0.387,3.92
TGATATAGGTAATACAGGTGAAAGTCGGCATCTA,0.306,0.701,0.521,0.418,0.00189,2.16,2.39,2.3,1.33,2.05,4.32,4.45,1.57,1.13,1.38,0.409,0.476,0.69,0.77,0.624
ACTATTAGTTGATACGAGGGCAACCGATAGGTTG,0.829,0.48,0.407,0.266,0.576,0.327,0.752,0.283,0.308,0.272,0.641,1.17,1.01,1.4,0.764,1.34,0.799,0.922,0.828,1.28
CCTCGGAGGACAAAAGGTCAGAGCTGTCCGCTTT,3.66,4.52,2,3.34,-0.114,3.96,1.65,3.76,1.1,3.22,1.07,1.62,-0.684,-1.47,4.04,3.72,0.0706,4.59,0.836,4.61
CAAACTAGGTAAAGAGGTCAAAGTCCGCTTCCCG,4.77,5.01,4.55,4.65,1.08,5.7,6.6,6.92,5.17,7.2,6.78,6.91,3.48,1.44,5.18,5.5,2.02,6.1,1.43,3.95
CCTGGGAGGACAGAAGGTCAGAGCTGTCCGCTTT,1.53,1.86,0.303,1.01,-0.655,2,-0.0173,1.11,-0.659,0.29,-0.504,0.212,-1.2,-1.6,1.81,1.65,-0.162,2.16,0.121,3.35
CCGAGTAGGTTATAGGGCATTCAGGCAACGGTGA,0.59,0.988,0.388,0.765,-0.185,3.47,6.04,6.43,4.96,6.5,3.99,4.27,0.108,-0.169,1.05,0.219,-0.129,0.863,0.46,1.24
GCTTGTAGATCAAGGTTAAGAAGGACTAAGCTAA,0.204,0.416,-0.49,0.546,-1.11,1.38,0.945,2.08,0.323,1.79,1.59,0.939,-0.676,0.139,-0.16,0.306,-0.0751,0.701,-0.375,0.923
GCTGCTAGGTCAAGTGATGGTCAGCTAAAGCTCG,4.09,3.01,0.152,1.9,-0.0819,3.57,2.46,3.13,0.591,2.12,4.64,4.05,0.0181,-0.582,1.55,1.43,-0.69,2.5,-0.171,4.11
CCAGACAGGTGAGAAGGTAACTAAGCCTCGATTA,-0.00461,0.0397,-0.256,-0.0609,-0.426,0.532,0.439,0.258,-0.00796,-0.013,0.948,0.601,-0.627,-0.192,0.387,-0.327,0.346,-0.102,0.36,0.585
ACTAGCATGCCAAGGGTCACTCAAGATTAGTCCG,2.51,2.97,0.285,2.95,0.101,4.14,5.14,6.08,3.82,6.39,0.455,2.66,-0.409,0.469,2.73,3.31,-0.0678,4.02,0.721,3.38
TCATATAGGTAAAAAGGTGAAAGTCCGTAAGTTA,1.56,1.85,0.558,1.8,0.394,3.53,3.87,5.05,5.01,5.53,4.17,4,0.729,0.649,1.85,1.4,0.696,2.87,1.81,2.03
TTACCAAGGAGAGCTGAGGTCGTTGATCCAACTC,0.524,-0.0675,-0.298,0.248,-1.1,0.632,-0.233,0.453,0.297,0.316,-0.667,-0.449,-0.504,-0.387,0.217,1.29,0.364,0.846,-0.664,0.145
GGAACGAGGGCAAGTTGATAGTAGAGTTTGATGG,0.866,0.53,-0.29,0.413,-0.108,1.74,1.01,0.848,0.216,0.579,3.65,2.79,0.241,-0.486,0.584,0.965,1.17,0.509,0.408,2.76
AGAATGAGGGCAATGAGTTGATAGCACGGGTGGC,0.728,0.505,-0.515,-0.0914,-0.286,1.91,1.79,1.42,0.0297,0.697,4.59,3.33,0.634,0.0242,0.0668,1.89,5.25,0.357,0.124,2.04
GCGACTGGGGTAAAGCAGGTTACCATAAGGTTGG,0.315,0.949,-0.396,0.852,-0.819,1.66,0.941,1.19,0.0678,0.64,3.33,2.74,-0.328,-0.991,-0.0118,0.651,-0.238,0.955,-0.412,0.44
CGAACTAGGTCAGTGACAGGACAGTGAATAGTAA,1.32,0.944,-0.268,0.82,-0.44,3.47,5.73,4.86,1.66,4.11,7.42,7.6,2.57,0.828,0.785,0.605,0.0765,1.03,0.459,3.11
CAAACTAGGTCAGCGGAAGGTCAAAGTCCGCATG,4.7,5.1,3.95,4.3,0.622,5.61,7.65,6.54,4.12,6.37,7.81,8.08,3.33,1.19,5.64,5.42,1.11,6.59,1.75,4.89
TCTGCTAGGTAAGTTGGTCAGCTAACGAGCTGCC,-0.553,-0.651,-0.909,-0.852,-0.795,-0.166,-0.748,0.411,1.22,0.642,0.619,0.862,-0.126,-0.493,-1.41,-0.474,-1.39,-0.538,-1.81,-0.235
CCGACTGTGGCATAAGGTTACCATAAGCCAGCCC,0.578,2.4,0.142,1.07,-0.834,1.36,0.99,1.57,-0.0445,0.844,1.12,0.305,-0.617,-0.541,0.621,0.365,0.018,0.961,0.166,0.964
TCTTGTAGATCAAGCAGGTTAAGGAAGCCTGAGT,0.133,0.211,-0.315,0.139,-0.226,0.674,-0.544,1.08,2.6,1.8,1.51,0.345,0.213,-0.0431,-0.0432,0.142,0.105,0.407,-0.315,0.0755
CCTTACGGGTCACTGACAGGTTATAGTATTTGGA,5.25,4.01,0.456,3.4,0.163,4.95,4.75,4.34,1.8,2.96,3.44,3.9,0.845,0.452,2.3,3.46,0.317,4.47,0.728,3.93
TTACCAAGGTGGAGGTCGTTGATCCCTCTGTAGA,1.68,1.96,0.12,1.66,-0.0737,1.7,0.691,2.12,0.972,1.4,-0.0945,0.927,-0.0829,0.467,0.494,1.37,-0.028,1.58,-0.0306,0.92
CAAACTAGGTCACGAAACGTCAAAGTCGAATGAC,4.62,3.49,0.329,2.55,0.542,5.24,9.06,7.26,5.44,7.36,8.38,9.02,2.1,1.7,2,1.76,0.0967,2.91,0.992,4.36
GCTGCTAGGTCTACTGATGGTCAGCTAAAGCTCG,-0.686,-0.0634,-0.277,-0.896,-0.887,-0.691,-0.539,-0.623,-0.649,-0.834,0.214,-0.311,-1.02,-1.38,-1.15,-0.901,-1.2,-0.701,-0.754,-0.132
CCGACTGGGGAAAAGGTTACCATACTCAGTACGA,0.132,0.716,-0.0897,1.29,-0.67,3.82,6.95,7.47,6.02,8.23,0.816,2.89,-0.258,-0.129,1.18,0.978,-0.181,1.8,0.0679,1.59
CAAACTAGGTCACGAAAGGTCATAGTCGAATGAC,7.43,7.78,7.34,6.95,2.21,6.37,10.5,8.43,7.64,8.8,8.9,9.17,2.98,2.98,6.62,6.74,2.77,7.32,3.5,5.58
GCGACTGGGGCATCAGCACGTTACCATAACTTAA,-0.278,-0.417,-0.429,0.31,-0.932,0.476,0.927,0.64,-0.0937,0.15,3.89,3,0.00267,-0.723,-0.048,-0.493,-0.113,-0.399,-0.0529,0.327
